# Assay results reported in ChEMBL document CHEMBL4513146, “CO-ADD screening of Karazin Kharkiv National University (Ukraine) compounds”.
# Entries with a potency or affinity are not part of this list.
# Assays:
# Klebsiella pneumoniae = conditions: Concentration 32 ug.mL-1;; ASSAY_TEST Inhibition of Bacterial Growth; detection method Absorption (OD600); MEDIA CAMHB; plate type 384well; NBS; CORNING #3640; time 18 hr
# Candida albicans = conditions: Concentration 32 ug.mL-1; ASSAY_TEST Inhibition of Fungal Growth; detection method Absorption (OD530)
# Cryptococcus neoformans = conditions: Concentration 32 ug.mL-1; ASSAY_TEST Inhibition of Fungal Growth; detection method Resazurin; Absorption (OD600-OD570); plate type 384well; NBS; CORNING #3640
Structure (SMILES),Inhibition (Klebsiella pneumoniae),Inhibition (Candida albicans),Inhibition (Cryptococcus neoformans)
O=C(CCc1nnc2c(N3CCCCC3)nc3ccccc3n12)NCCc1ccc(Cl)cc1,17.22%,2.39%,-25.04%
O=c1c2nnc(SCc3ccc(F)cc3)n2ccn1-c1ccc(Br)cc1,4.74%,2.87%,-8.82%
O=C(CSc1nnc2c(=O)n(-c3ccccc3)ccn12)c1c[nH]c2ccccc12,19.5%,3.09%,-9.19%
Cc1ccc(-c2cc3c4nnc(SCC(=O)Nc5ccccc5Br)n4ccn3n2)cc1,5.31%,5.08%,-35.04%
CCc1ccc(N(Cc2ccccc2C)S(=O)(=O)c2cccn3c(C)nnc23)cc1,3.93%,5.07%,-8.38%
O=C(Cn1nc2ccc(Sc3ccccc3)nn2c1=O)Nc1ccc(Cl)cc1,9.24%,8.96%,-7.55%
CCc1ccc(NC(=O)Cn2nc3ccc(SC4CCCCC4)nn3c2=O)cc1,3.55%,2.46%,-12.68%
COC(=O)c1ccccc1NC(=O)Cn1nc2c(Oc3ccccc3)nccn2c1=O,8.23%,7%,-9.79%
Cc1ccc(-c2cc3c4nn(CC(=O)Nc5cc(Cl)ccc5C)c(=O)n4ccn3n2)cc1C,6%,4.85%,-8.51%
Cc1ccc(NC(=O)Cn2nc3ccc(SCc4ccc(Cl)cc4)nn3c2=O)c(C)c1,5.23%,4.69%,-27.61%
O=c1c2nn(Cc3cccc(Cl)c3)c(=O)n2ccn1-c1ccccc1,1.75%,6.73%,-10.03%
CCCCOc1ccc(-c2cc3c4nnc(SCC(=O)Nc5ccccc5F)n4ccn3n2)cc1,-0.1%,7.26%,-10.98%
Cc1cc(C)c(NC(=O)Cn2nc3c(N4CCN(c5ccccc5)CC4)nccn3c2=O)c(C)c1,10.19%,11.4%,-7.74%
COc1cccc(Sc2nc3ccccc3n3c(=O)n(CC(=O)Nc4cccc(C#N)c4)nc23)c1,5.87%,14.41%,-21.13%
CC(C)c1ccc(N(Cc2cc(F)cc(F)c2)S(=O)(=O)c2cccn3cnnc23)cc1,4.84%,0.58%,-6.06%
Cc1cc(C)c(NC(=O)Cn2nc3c(SCc4ccc(Cl)cc4)nccn3c2=O)c(C)c1,8.66%,25.19%,-17.24%
COc1ccc(N(Cc2cccc(C)c2)S(=O)(=O)c2ccc3nncn3c2)cc1,-1.75%,4.35%,-8.71%
O=C(CSc1nnc2c(=O)n(-c3ccccc3)ccn12)Nc1cc(F)ccc1F,-0.92%,1.57%,-15%
CCc1nnc2ccc(S(=O)(=O)N(Cc3ccc(F)cc3)c3ccc(OC)cc3)cn12,5.94%,-0.37%,-3.5%
Cc1ccccc1N1CCN(c2nccn3c(=O)n(CC(=O)Nc4cccc(C(C)C)c4)nc23)CC1,0.34%,19.66%,-7.69%
Cc1cccc(NC(=O)Cn2nc3c4cc(-c5ccc(F)cc5)nn4ccn3c2=O)c1C,6.39%,16.67%,-22.65%

Structure (SMILES),Inhibition (Klebsiella pneumoniae),Inhibition (Candida albicans),Inhibition (Cryptococcus neoformans)
Cc1cccc(NC(=O)CSc2nnc3c(=O)n(-c4ccccc4)ccn23)c1,3.26%,1.31%,-14.94%
COC(=O)c1ccccc1NC(=O)Cn1nc2c(Oc3ccc(C)cc3)nccn2c1=O,2.12%,-2.14%,-10.13%
O=C(Cn1nc2ccc(-c3ccccc3)nn2c1=O)Nc1ccc(F)c(Cl)c1,7.19%,1.94%,-6.93%
Cc1oc(-c2cccc(Cl)c2)nc1CSc1nc2ccccc2n2c(C(C)C)nnc12,8.12%,1.38%,-17.47%
CC(C)NC(=O)Cn1nc2n(Cc3ccco3)c(=O)c3sccc3n2c1=O,9.3%,0.87%,-5.24%
COC(=O)c1ccc(NC(=O)Cn2nc3ccc(S(=O)(=O)c4ccccc4)nn3c2=O)cc1,3.88%,1.43%,-5.62%
O=C(Cn1nc2ccc(SC3CCCCC3)nn2c1=O)Nc1ccc2c(c1)OCO2,-18.44%,1.48%,-3.38%
Cc1cccc(N(Cc2cccc(F)c2)S(=O)(=O)c2cccn3c(C)nnc23)c1,14.45%,2.26%,-8.56%
O=C(Cn1nc2c3sccc3ncn2c1=O)Nc1ccc2c(c1)OCO2,-3.23%,1.42%,-18.53%
COc1cc(OC)c(NC(=O)Cn2nc3ccc(SC4CCCCC4)nn3c2=O)cc1Cl,10.6%,29.07%,-6.25%
Cc1ccc(NC(=O)Cn2nc3c4cc(-c5ccc(C)c(C)c5)nn4ccn3c2=O)c(C)c1,-6.92%,-0.38%,-15.91%
CCCCN(CC)c1ccc2nnc(CCc3nc(-c4ccc(OCc5ccccc5)cc4)no3)n2n1,10.12%,5.5%,-16.46%
CCc1cccc(NC(=O)Cn2nc3nc(N4CCCCCC4)ccn3c2=O)c1,14.42%,0.8%,-9.37%
CCOc1ccc(NC(=O)Cn2nc3c(Oc4ccc(C)cc4)nccn3c2=O)cc1,5.41%,0.26%,-8.36%
Cc1ccc(CN(c2ccc3c(c2)OCO3)S(=O)(=O)c2ccc3nnc(C)n3c2)cc1,2.15%,2.45%,-2.21%
O=c1n(Cc2ccc3c(c2)OCO3)nc2ccc(-c3ccccc3)nn12,13.28%,2.43%,-7.16%
COc1ccc(NC(=O)Cn2nc3nc(Nc4ccc(F)cc4)ccn3c2=O)cc1Cl,7.26%,4.14%,-6.17%
COc1cc(NC(=O)CSc2nnc3c(=O)n(-c4ccc(C)c(C)c4)ccn23)cc(OC)c1,2.77%,1.66%,-9.37%
O=c1n(Cc2cccc(Cl)c2)nc2ccc(-c3ccccc3)nn12,19.54%,2.36%,-20.37%
CCc1ccccc1NC(=O)Cn1c(=O)c2nnc(C(C)C)n2c2ccccc21,-2.33%,1.4%,-16.86%
COc1ccc(-c2cc3c4nnc(CCC(=O)NCc5ccc(OC)c(OC)c5)n4ccn3n2)cc1,12.53%,2.24%,-11.61%

Structure (SMILES),Inhibition (Klebsiella pneumoniae),Inhibition (Candida albicans),Inhibition (Cryptococcus neoformans)
O=c1c2sccc2n2c(=O)n(Cc3cccc(Br)c3)nc2n1Cc1cccs1,-22.43%,62.43%,-21.53%
O=C(Cn1nc2c(SCc3ccccc3)nccn2c1=O)NCc1ccccc1,-8.41%,20.32%,-13.69%
COc1ccc(NC(=O)CSc2nc3ccccc3n3c(C(C)C)nnc23)cc1Cl,5.17%,1.87%,-6.36%
O=C(CCc1nnc2c(N3CCCCC3)nc3ccccc3n12)NCc1ccc(Br)cc1,7.61%,2.54%,-23.12%
COc1ccc(NC(=O)c2ccc3nn(CC(=O)Nc4ccc(S(C)(=O)=O)cc4)c(=O)n3c2)cc1,1.84%,15.13%,-4.16%
COc1ccc(NC(=O)Cn2nc3c(Oc4ccc(C)cc4)nccn3c2=O)cc1Cl,0.22%,18.79%,-4.53%
Cc1cc(C)cc(Nc2nc(C)cc3nn(CC(=O)Nc4cccc(Cl)c4)c(=O)n23)c1,7.28%,4.92%,-8.23%
COc1ccccc1CNC(=O)Cn1nc2c(SCc3ccc(Cl)cc3)nccn2c1=O,9.05%,2.3%,-6.8%
Cc1ccc(-c2cc3c4nn(CC(=O)Nc5ccccc5Cl)c(=O)n4ccn3n2)cc1,2.6%,0.36%,-23.03%
COc1cc(NC(=O)CSc2nnc3c(=O)n(-c4ccccc4)ccn23)cc(OC)c1,17.43%,0.46%,-23.26%
Cc1c(Cl)cccc1NC(=O)Cn1nc2c3c4c(sc3ncn2c1=O)CCCCC4,9.28%,4.44%,-27.44%
COC(=O)c1cccc(NC(=O)Cn2nc3c(SCc4ccc(Cl)cc4)nccn3c2=O)c1,6.22%,27.78%,-15.7%
COc1cccc(-n2ccn3c(SCC(=O)c4cc(C)c(C)cc4C)nnc3c2=O)c1,11.25%,2.17%,-10.44%
Cc1cccc(NC(=O)Cn2nc3ccc(SC(C)(C)C)nn3c2=O)c1,5.1%,1.46%,-8.45%
CC(C)c1nnc2c(=O)n(CC(=O)Nc3ccc(Cl)c(Cl)c3)c3ccccc3n12,5.02%,3.27%,-9.31%
COC(=O)c1sccc1NC(=O)CSc1nc2ccccc2n2c(C)nnc12,6.24%,5.11%,-2.05%
CCOC(=O)c1ccccc1NC(=O)Cn1nc2c(Oc3ccc(C)cc3)nccn2c1=O,-8.56%,4.6%,-10.52%
CCc1nnc2c(S(=O)(=O)N(Cc3ccccc3C)c3ccc(C(C)C)cc3)cccn12,3.73%,21.84%,-8.38%
Cc1cc(C)cc(Oc2nc3ccccc3n3c(=O)n(CC(=O)Nc4ccc5c(c4)OCO5)nc23)c1,6.8%,46.24%,-19.74%
